# A selection: hits, their analogues and other compounds. The true share with any hit is near 4.6%.
# Wee1 degr inh – blocks degradation of human Wee1 kinase | P30291 | HeLa Luc-Wee1K328M stability, luciferase luminescence; 100% = proteasome inhibitor MG132 effect | reporter increase, % at 5 µM | 220,000 compounds, 1.2% hits | AID 1321;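 active means activation above the mean of all tested compounds plus 3 SD, set per screening run, cut at about 8.8% in these data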;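 further: cells exposed to compound for 20 h before luminescence read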
# Target sequence (P30291 whole entry K328M): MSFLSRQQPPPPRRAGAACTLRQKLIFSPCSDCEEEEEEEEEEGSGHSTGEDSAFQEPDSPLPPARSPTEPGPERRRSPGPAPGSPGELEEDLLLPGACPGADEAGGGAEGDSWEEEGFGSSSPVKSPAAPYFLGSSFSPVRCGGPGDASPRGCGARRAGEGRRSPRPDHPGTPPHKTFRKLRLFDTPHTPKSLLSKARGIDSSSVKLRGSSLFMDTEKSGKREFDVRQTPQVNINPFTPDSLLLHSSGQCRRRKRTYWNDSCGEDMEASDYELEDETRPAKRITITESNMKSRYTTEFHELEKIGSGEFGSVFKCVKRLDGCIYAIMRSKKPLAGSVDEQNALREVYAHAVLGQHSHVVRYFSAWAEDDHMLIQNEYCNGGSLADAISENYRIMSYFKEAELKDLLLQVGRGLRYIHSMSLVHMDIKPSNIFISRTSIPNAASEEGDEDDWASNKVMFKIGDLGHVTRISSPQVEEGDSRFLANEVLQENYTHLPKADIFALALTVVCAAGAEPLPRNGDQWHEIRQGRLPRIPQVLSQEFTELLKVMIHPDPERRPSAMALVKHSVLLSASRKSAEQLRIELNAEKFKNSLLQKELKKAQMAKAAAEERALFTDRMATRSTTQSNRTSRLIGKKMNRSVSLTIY
# DAX1 inh-1 – DAX1 (NR0B1) inhibition, primary screen; AID 652010; inhibition, % at 6.8 µM; 370,000 compounds, 1.1% hits; HEK293T StAR-luciferase reporter, SF-1/DAX-1 repression relief;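 active means inhibition above the mean over all tested compounds plus 3 SD, cut at about 3.6% in these data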;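 further: higher inhibition means more luminescence from relief of DAX-1 repression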
# hcDAF12 agonist – activators of H. contortus DAF-12 nuclear receptor | HEK293 hcDAF-12 lit1-tk-luc reporter, luminescence; 0% DMSO, 100% Δ7-dafachronic acid | activation, % at 6.8 µM | 370,000 compounds, 1.4% hits | AID 652067;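 active means activation above the mean of all tested compounds plus 3 SD, cut at about 5.5% in these data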
# ssDAF-12 act – activates DAF-12 receptor from parasite S. stercoralis; HEK293 ssDAF-12/GRIP1 lit1-tk-luc reporter, luminescence; % of 3 µM dafachronic acid response; AID 652126; activation, % at 6.8 µM; 370,000 compounds, 1% hits;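 active means activation above the mean over all tested compounds plus 3 SD, cut at about 0.9% in these data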
# hgDAF-12 ag – hgDAF-12 agonism, primary luciferase screen. activation, % at 6.8 µM. 370,000 compounds, 1.8% hits. HEK293 GAL4-hgDAF12 UAS-luciferase reporter, agonist luminescence; normalized to butyrate control. AID 687014;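 active means activation above a cutoff set at the mean of all screened compounds plus 3 SD, cut at about 10% in these data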
# DAX1 inh-2 – NR0B1 (DAX1) inhibition. P51843. HEK293 Gal4-DAX1 luciferase reporter, luminescence. inhibition, % at 6.75 µM. 340,000 compounds, 0.99% hits. AID 504766;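 active means inhibition above the mean over all tested compounds plus 3 SD, cut at about 4.2% in these data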;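 further: inhibition shows as a rise in luminescence from relieved DAX1 repression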
# Wee1 degr conf – human Wee1 degradation inhibition, confirmation | activation, % at 5 µM | AID 1410 | 1,100 compounds, 4% hits | shares compounds with Wee1 degr inh | HeLa Luc-Wee1K328M degradation, luminescence; vehicle 0%, proteasome-blocked wells 100%; in the data active means activation above about 8.9%
# A number is an active result; i = inactive; nt = no result given.
SMILES,Wee1 degr inh,DAX1 inh-1,hcDAF12 agonist,ssDAF-12 act,hgDAF-12 ag,DAX1 inh-2,Wee1 degr conf
COc1ccc(-c2nc(-c3ccc(Br)o3)no2)cc1OC,i,i,i,i,i,i,nt
Cc1ccc(C(C)C)c(OCc2nn(CC(=O)c3ccc(OC(F)F)cc3)c3[n+]2CCCCC3)c1,18,nt,nt,nt,nt,i,i
Cc1cc(C)n(CCOc2ccc(Cl)cc2Cl)n1,11,i,i,i,i,i,i
CNC(=O)COc1ncnc2scc(-c3ccc(F)cc3)c12,12,i,i,i,i,i,i
COc1ccc(CN(C)c2ccc(S(=O)(=O)N3CCN(C)CC3)cc2[N+](=O)[O-])cc1OC,nt,i,i,i,i,i,nt
Cc1ccc(/C=C/C(=O)NCCCc2ccccc2)cc1,19,i,i,i,i,i,i
O/N=C/CCn1c(=S)sc2ccccc21,i,i,i,i,i,i,nt
Cc1cc(C)n(C(=O)c2ccc(C)c(S(=O)(=O)N3CCCCC3)c2)n1,24,i,i,i,i,i,i
Cc1cc(N/N=C/c2ccc(F)cc2)nc(NCc2ccccc2)n1,12,i,i,i,i,nt,i
S=C(NCc1ccc2c(c1)OCO2)NCc1ccc2c(c1)OCO2,12,i,i,i,i,i,i
C[C@@H]1ON(C)[C@H]2C[C@H]3c4[nH]c5c(-c6ccc7c(c6)OCO7)cccc5c4CCN3C[C@@H]12,nt,i,i,i,i,nt,nt
CC(C)c1nnc(NC(=O)COc2ccccc2[N+](=O)[O-])s1,23,i,i,i,i,nt,i
CC1(C)CC(=O)C(C(c2ccncc2)C2C(=O)CC(C)(C)CC2=O)C(=O)C1,13,i,i,i,i,i,i
Cc1ccc(NC(=O)c2cccc(F)c2)cc1S(=O)(=O)N1CCCCCC1,14,i,i,i,i,i,i
O=C(NC1=NCCS1)c1ccc(C(F)(F)F)cc1,nt,i,i,i,i,i,nt
O=c1c2c(ncn2C2CCCC2)n(Cc2ccccc2)c(=O)n1CCOc1ccccc1,14,i,i,i,i,i,i
CC(=O)c1cccc(NC(=O)C2CC(c3ccc(F)cc3)=NO2)c1 (configuration not stated),26,i,i,i,i,i,i
N=c1c2c(-c3ccccc3)c(-c3ccccc3)n(Cc3ccccc3)c2ncn1C1CCOCC1,nt,i,i,i,i,nt,nt
O=C(NCC1CCCCC1)c1ccc(F)cc1Cl,nt,i,i,i,i,7.4,nt
COc1ccc2nc(NCc3cccnc3)sc2c1,nt,i,i,i,i,i,nt
COC(=O)c1cc2c([nH]c1=O)CCCC2=O,nt,i,i,i,i,i,nt
O=C(CCC(=O)c1cccs1)OCC(=O)c1ccccc1F,nt,i,i,i,i,i,nt
Cc1ccccc1OCCn1cc(C(=S)N2CCN(C)CC2)c2ccccc21,13,i,i,i,i,i,i
O=C(NCc1ccc2c(c1)OCO2)c1ccc2c(c1)OCO2,16,i,i,i,i,i,i
O=C(NCc1ccco1)c1ccc(C(F)(F)F)cc1,i,i,i,i,i,nt,nt
SMILES,Wee1 degr inh,DAX1 inh-1,hcDAF12 agonist,ssDAF-12 act,hgDAF-12 ag,DAX1 inh-2,Wee1 degr conf
Cc1ccc2[nH]c(C)cc(=S)c2c1,i,i,i,i,i,i,nt
O=C1CCCN1CCC12CC3CC(CC(C3)C1)C2,12,i,i,i,i,i,i
Cc1csc2c(=O)sc(NC(=O)c3ccc(F)cc3Cl)nc12,i,i,i,i,i,i,nt
COc1ccc(C2=NN(S(=O)(=O)c3ccccc3)C(c3ccccc3)C2)cc1 (configuration not stated),11,i,i,i,i,i,i
COc1ccc(C(=O)NNC(=O)CCc2nc3ccccc3c(=O)[nH]2)cc1,nt,i,i,i,i,i,nt
COCCSc1nnc(NC(=O)c2ccc(NC(C)=O)cc2)s1,14,i,i,i,i,i,i
CC(Cc1cccnc1)NC(=O)CCc1nnc(-c2ccccc2)o1 (configuration not stated),19,i,i,i,i,i,i
O=C(NCCc1ccccc1)OCc1cn(Cc2cccc(F)c2F)nn1,nt,i,i,i,i,nt,nt
CC(=O)NC1=NN(C(C)=O)C(c2ccc(C)cc2)S1 (configuration not stated),12,i,i,i,i,i,i
Cc1nn(-c2ccccc2)c(N)c1N=O,i,i,i,i,i,nt,nt
COC(=O)c1cc(NC(=O)c2cccs2)ccc1N1CCOCC1,i,i,i,i,i,i,nt
C/C=C/c1cc(CN2CCN(c3ccc(OC)cc3)CC2)c(O)c(OC)c1,i,i,i,i,i,i,nt
COC(=O)c1ccc(C)c(NC(=O)c2ccc(CN3CCc4ccccc4C3)cc2)c1,nt,i,i,i,i,i,nt
CCC(C(=O)Nc1c(C)cccc1C)n1c(-c2ccc(-c3ccccc3)cc2)nc2ccccc21 (configuration not stated),nt,i,i,i,i,nt,nt
Cc1noc(C)c1Cn1nc(C(=O)O)c2ccccc2c1=O,12,i,i,i,i,i,i
CN(Cc1c(F)cccc1Cl)C(=O)C1CC(=O)N(CCc2ccccc2)C1 (configuration not stated),12,i,i,i,i,i,i
Cc1cc2c(cc1C)C(c1ccccc1Br)CC(=O)N2 (configuration not stated),15,i,i,i,i,i,i
CC(C)CNC(=O)CN(C1CCCCC1)S(=O)(=O)c1ccccc1,11,i,i,i,i,i,i
COc1cccc(NC(=O)c2cccc(C)c2[N+](=O)[O-])c1,14,i,i,i,i,i,i
COc1ccc(C2c3ccc(O)cc3Oc3ncn(Cc4ccccc4)c(=N)c32)cc1OC (configuration not stated),19,i,i,i,i,i,i

# Screens as filed in PubChem.
